Most compounds without a hit are left out; they make up all but 7.6% or so of the library.
TSHR agonist: agonists of human thyroid stimulating hormone receptor | HEK293-CNG-TSHR cells (CNG channel as cAMP sensor), membrane potential dye, cAMP | Potency, µM (top dose mostly 57.1 µM), usual class: activators | 73,000 compounds, 0.48% hits; active = well fitted activation curve with a large enough effect in the main read-out, with a control signal flat, not every such curve was filed as active; inconclusive = small, poorly fitted or top-dose-only effect, or a change in a side signal; inactive = no such curve, though single readings can be large or run the other way; reference of the percent scale not stated here;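 note: the control signal comes from parental cells without the receptor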
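HEK 293 cells stably expressing TSHR and a modified CNG channel, with CNG-only parental cells as counterscreen, were preloaded 60 min at room temperature with membrane potential dye containing 100 uM RO 20-1724. Compound exposure was 30 min, and depolarization was read as fluorescence at 590 nm.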
Tau filament bind: binders of human tau filaments | 71,000 compounds, 2% hits | Potency, µM (titrated, usually from 57.1 µM) | recombinant tau filaments, thioflavin S fluorescence, 15 h; filaments grown with octadecylsulfate alongside compound | P10636;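 note: actives lower thioflavin S fluorescence by blocking filaments or displacing dye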
Target sequence (P10636 whole entry, looked up): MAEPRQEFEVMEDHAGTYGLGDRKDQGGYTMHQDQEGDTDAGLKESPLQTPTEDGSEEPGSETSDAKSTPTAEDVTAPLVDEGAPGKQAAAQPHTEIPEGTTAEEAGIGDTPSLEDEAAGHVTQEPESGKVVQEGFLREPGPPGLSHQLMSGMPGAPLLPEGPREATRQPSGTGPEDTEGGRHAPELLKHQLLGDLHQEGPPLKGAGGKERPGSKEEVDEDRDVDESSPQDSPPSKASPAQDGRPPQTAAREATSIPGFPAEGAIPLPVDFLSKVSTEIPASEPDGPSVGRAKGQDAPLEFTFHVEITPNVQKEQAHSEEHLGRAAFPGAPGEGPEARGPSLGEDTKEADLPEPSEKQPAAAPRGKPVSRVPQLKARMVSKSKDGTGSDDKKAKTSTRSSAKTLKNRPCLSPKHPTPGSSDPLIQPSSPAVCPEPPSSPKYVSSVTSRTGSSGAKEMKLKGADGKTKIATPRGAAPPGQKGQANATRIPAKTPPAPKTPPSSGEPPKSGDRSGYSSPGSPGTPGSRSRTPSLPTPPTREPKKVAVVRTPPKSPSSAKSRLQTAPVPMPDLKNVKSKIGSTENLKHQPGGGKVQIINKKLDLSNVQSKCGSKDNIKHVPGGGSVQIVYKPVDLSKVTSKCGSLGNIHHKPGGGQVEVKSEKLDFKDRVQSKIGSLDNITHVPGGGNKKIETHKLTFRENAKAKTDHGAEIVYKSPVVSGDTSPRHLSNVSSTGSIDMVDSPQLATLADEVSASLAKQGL
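His-tagged recombinant human tau (exons 2, 3, 10; 1 uM final) fibrillized with 30 uM sodium octadecylsulfate, 15 h at 37 C, in pH 7.4 HEPES buffer with 10 uM thioflavine S and 5 mM DTT. Reduced ThS fluorescence (450/510 nm) marks activity.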
CRE-bla Fsk: CRE-bla signaling modulation under forskolin stimulation; CHO CRE-bla reporter (cAMP response element driving beta-lactamase), forskolin EC10, beta-lactamase ratio; Potency, µM (series often up to 38.2 µM), usual class: activators; 71,000 compounds, 2.5% hits; active = well fitted activation curve with a large enough effect in the signal ratio, with a control signal flat, not every such curve was filed as active; inconclusive = small, poorly fitted or top-dose-only effect, or effect the other way, or a change in a side signal; the % refers to the signal ratio
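qHTS titration format; CRE-bla CHO reporter; stimulus EC10 NKH 477, a water-soluble forskolin. Read: CCF4 460/530 nm ratio. Potency expressed as AC50 for activators or inhibitors.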
ERK AVP inh: inhibitors of vasopressin-stimulated ERK signaling pathway | Potency, µM (highest dose often 57.5 µM), hits mostly inhibitors | 72,000 compounds, 0.99% hits | HEK293-V1b, vasopressin-stimulated pERK AlphaScreen; note: nearly all actives have a fitted effect of over 55% in size
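V1b-HEK293 cells; cpd 30 min 37C; 25 nM vasopressin 5 min; lyse 10 min; AlphaScreen beads 5 hr RT. Normalized to DMSO basal and 25 nM vasopressin; AC50 by Hill fit.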
HEK293 cAMP ctrl: raises cAMP in parental HEK293 cells, TSHR agonist counter-screen. parental HEK293 CNG cAMP sensor, membrane potential fluorescence. Potency, µM (titrated, usually from 57.1 µM), most hits filed as activators. 73,000 compounds, 2.5% hits; note: nearly all actives have a fitted effect of over 55% in size
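Parental HEK 293 cells stably expressing a modified CNG channel (no TSHR) report cAMP rise as membrane depolarization. Membrane potential dye with 100 uM RO 20-1724 was loaded for 60 min at room temperature, then compound added for 30 min; fluorescence read at 590 nm.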
Each line names hits and unclear results; the compound was inactive in the other large screens; ! = not active in a repeat. Unless noted, calls come from the whole dose curve; as a rule, active = well fitted curve in the direction sought with a large enough effect; inconclusive = small, poorly fitted or top-dose-only effect, or another doubt; inactive = no such curve, though single readings can be large; an effect the other way counts as inactive or inconclusive.

Cn1c(Nn2cnnc2)nc2ccccc21	TSHR agonist inconclusive, HEK293 cAMP ctrl 3.16µM
O=C(Nc1ccc(-c2noc(COc3ccccc3Cl)n2)cc1)c1ccco1	Tau filament bind 3.16µM
O=C(OCCOc1ccccc1Cl)c1ccc(-n2cnnn2)cc1	TSHR agonist inconclusive, CRE-bla Fsk inconclusive, ERK AVP inh inconclusive, HEK293 cAMP ctrl 40µM
O=C(CC1COc2ccccc2O1)Nc1ccccn1 (stereo not given)	none
CCOc1ccc(NC2c3ccccc3C(=O)N2Cc2ccco2)cc1 (stereo not given)	Tau filament bind 15.8µM, ERK AVP inh inconclusive
CN(C)C(=O)c1ccc(-c2ccc3ncnc(N4CCOCC4)c3c2)cc1	ERK AVP inh inconclusive (no result: TSHR agonist)
CC(C)C(C)/C=C/C(C)C1CCC2C3=CCC4CC(=O)CC[C@@]4(C)C3CC[C@]21C (stereo not given in full)	none (no result: TSHR agonist, Tau filament bind, CRE-bla Fsk, HEK293 cAMP ctrl)
COc1ccc(C(=O)N2CCC[C@@]3(CCN(Cc4ccccc4OC)C3)C2)cc1	TSHR agonist inconclusive, HEK293 cAMP ctrl 16µM
CO[C@@H]1COC(=O)CC=C[C@@H](C)[C@@H]2C=C[C@H](O)[C@@H](COC(=O)[C@H](C)NC(=O)CC=C[C@H]1C)O2	none (no result: Tau filament bind, CRE-bla Fsk)
Cc1ccc(S(=O)(=O)N[C@@H](CCc2ccccc2)CC(=O)C(C)(C)C)cc1	none (no result: Tau filament bind, CRE-bla Fsk)
CO[C@@H]1COC(=O)[C@H]2CCCN2C(=O)[C@@H](C)COC(=O)CCC[C@H]1C	none (no result: Tau filament bind, CRE-bla Fsk)
COc1ccc(OC)c(N=c2oc3c(OC)cccc3cc2C(=O)NCc2ccco2)c1	Tau filament bind 0.794µM
O=c1cc(CSc2ccc(Cl)cc2)nc2nc[nH]n12	TSHR agonist inconclusive, HEK293 cAMP ctrl 10µM
COc1cc(-c2ccc(N=Nc3ccc4c(S(=O)(=O)O)cc(S(=O)(=O)O)c(N)c4c3O)c(OC)c2)ccc1N=Nc1ccc2c(S(=O)(=O)O)cc(S(=O)(=O)O)c(N)c2c1O	Tau filament bind 12.6µM, CRE-bla Fsk inconclusive, ERK AVP inh 15.8µM
COc1ccc(Cl)cc1NC(=O)C1CCCN(S(=O)(=O)c2cccc3nonc23)C1 (stereo not given)	Tau filament bind 25.1µM
O=c1c(-c2ccc(F)cc2)nc2cnc(N3CCOCC3)nc2n1Cc1cccs1	CRE-bla Fsk inconclusive
O=C(CSc1nc2ccccc2nc1SCC(=O)N1CCCCC1)N1CCCCC1	TSHR agonist 25µM (no result: Tau filament bind, CRE-bla Fsk, ERK AVP inh)
Cc1nc(N2CCN(C(=O)c3ccco3)CC2)c2oc3ccccc3c2n1	CRE-bla Fsk 4µM, ERK AVP inh inconclusive
CC(C)[C@@H](OCc1ccccc1)[C@H](C)/C=N\OC[C@@H](O)COCc1ccco1	none (no result: Tau filament bind, CRE-bla Fsk)
NCCC[C@@H](CC(=O)N[C@@H]1CCCC[C@H]1C(=O)N[C@H](CC(=O)N[C@@H](CCC(=O)O)CC(=O)O)Cc1c[nH]c2ccccc12)NC(=O)C[C@H](CO)NC(=O)[C@@H]1CCCC[C@H]1N	CRE-bla Fsk inconclusive (no result: TSHR agonist, ERK AVP inh)
CCOC(=O)Cc1nnc(NC(=O)c2ccccc2OC)s1	TSHR agonist inconclusive, CRE-bla Fsk inconclusive, HEK293 cAMP ctrl inconclusive
COC(=O)[C@@]1(Cc2ccc(F)cc2)[C@H]2c3cc(C(=O)N(C)C)n(CC4CC4)c3C[C@H]2CN1C(=O)c1ccccc1	TSHR agonist inconclusive, HEK293 cAMP ctrl 6.31µM
COC(=O)[C@@]1(Cc2ccccc2)[C@H]2c3cc(C(=O)N(C)C)n(Cc4ccsc4Br)c3C[C@H]2CN1C(=O)c1ccccc1	TSHR agonist inconclusive, CRE-bla Fsk inconclusive, HEK293 cAMP ctrl 3.16µM
N#Cc1nc(-c2ccco2)oc1N1CCN(C(c2ccccc2)c2ccccc2)CC1	TSHR agonist 4µM
CC1(C)O[C@@H]2O[C@H]([C@H](O)CO/N=C3/[C@H]4O[C@@H]4[C@@H](O)[C@H]4[C@H]3CCn3c(=O)n(-c5ccccc5)c(=O)n34)[C@@H](O)[C@@H]2O1	none (no result: Tau filament bind, CRE-bla Fsk)
N#Cc1c(-c2ccccc2)cc(C2CC2)nc1N	TSHR agonist inconclusive, CRE-bla Fsk 2µM, HEK293 cAMP ctrl inconclusive
Cc1noc(C)c1CSc1ccccc1C(=O)N1CCN(c2ccccc2)CC1	TSHR agonist 3.16µM
Cc1ccc(NC(=O)C2CCN(S(=O)(=O)c3cccc4cccnc34)CC2)nc1	ERK AVP inh 32µM
CCC(C)(C)n1nnnc1C(c1ccccn1)N1CCOCC1 (stereo not given)	none
c1ccc(CCCNc2ncnc3nc[nH]c23)cc1	TSHR agonist inconclusive, CRE-bla Fsk 7.9µM, HEK293 cAMP ctrl inconclusive (no result: ERK AVP inh)
CCOc1ccc2nc(SCC(=O)N3CCCCCC3)c(C#N)cc2c1	TSHR agonist inconclusive, HEK293 cAMP ctrl 16µM
CCN(CC)CCOC(=O)[C@@H](Cc1cccc2ccccc12)C[C@@H]1CCCO1	none
COc1ccc(NC(=O)CN(c2ccc(C)cc2)S(=O)(=O)c2c(C)nn(C)c2C)cc1OC	none
CCc1ccc(S(=O)(=O)Nc2ccc(O)c(C(=O)O)c2)cc1	none (no result: Tau filament bind, CRE-bla Fsk, ERK AVP inh)
COc1ncc2nc(-c3ccc(Cl)cc3)c(=O)n(CCC#N)c2n1	none
COc1cccc(-c2cncnc2NCc2cnc(C)cn2)c1	none
Cc1nc(N)c(C#N)c(-c2ccccc2)c1C	CRE-bla Fsk inconclusive
CCCn1c(C)nc2c(c1=O)c1nc3ccccc3nc1n2CCc1ccccc1	TSHR agonist inconclusive, CRE-bla Fsk inconclusive, HEK293 cAMP ctrl inconclusive
O=C(Nc1ccccc1)N1CC2(CCN(C(=O)c3cc(C(F)(F)F)cc(C(F)(F)F)c3)CC2)C1	none
CC(C)=NOC[C@@H](O)COCc1ccco1	none (no result: Tau filament bind, CRE-bla Fsk)
COc1ccc(CNc2nc3nc(C)c(Cl)c(C)n3n2)cc1OC	CRE-bla Fsk 12.6µM (no result: TSHR agonist)
Cc1cc(C(=O)N[C@H](c2ccccc2)[C@@]2(C)C[C@@H]2[C@@H](C)C(=O)Nc2ccc3ccccc3c2)no1	TSHR agonist inconclusive, HEK293 cAMP ctrl 1.6µM
CC(=O)OCC1OC(n2cnc3c(Cl)nc(Cl)nc32)C(OC(C)=O)C1OC(C)=O (stereo not given)	none (no result: TSHR agonist, Tau filament bind, CRE-bla Fsk, HEK293 cAMP ctrl)
O=C1c2ccccc2C(Nc2cccnc2)N1Cc1ccc2c(c1)OCO2 (stereo not given)	ERK AVP inh inconclusive
NC([N-]/N=C/c1ccccn1)=[S]=[Fe].O=S(=O)(O)O	none
COC(=O)c1c(NC(=O)CN2CCN(Cc3ccc4c(c3)OCO4)CC2)sc(C)c1C	TSHR agonist inconclusive, CRE-bla Fsk inconclusive, HEK293 cAMP ctrl 1.58µM
CCCn1c(-c2ccc(F)cc2)nc2c(NCCN(CC)CC)nc(C)nc21	TSHR agonist inconclusive, HEK293 cAMP ctrl inconclusive
CCc1c2c(nc3ccccc13)OC(C)C2 (stereo not given)	none
O=S(=O)(c1ccc(Oc2ccc(Br)cc2F)nc1)N1CCCCC1	TSHR agonist inconclusive, HEK293 cAMP ctrl 25µM
Cc1ccc(O)c(C(=O)CC(=O)c2cccc(F)c2)c1	Tau filament bind 2µM, CRE-bla Fsk inconclusive (no result: TSHR agonist)
COc1ccccc1NC(=O)CN1CCC(n2c(C)nc3cc(F)ccc32)CC1	CRE-bla Fsk 2µM, ERK AVP inh inconclusive
c1ccc2nc3c(nc2c1)c1ccccc1n3CCN1CCOCC1	TSHR agonist 16µM, Tau filament bind 13µM, CRE-bla Fsk 13µM
CCCCCSc1nc2c(c(=O)[nH]c(=O)n2C)n1CCc1ccccc1	CRE-bla Fsk 2.5µM (no result: ERK AVP inh)

Screening data as filed in PubChem.
